The results in this text go back to PubChem BioAssay (EPA / NIEHS).

Assay [1] can be described thus: ATG_M_61_CIS: Attagene CIS-FACTORIAL HepG2 Assay for M61 Transcription Factor (Internal Marker) (AID 2282937). The following applies: HepG2 Attagene CIS-FACTORIAL M61 internal marker reporter; actives raise or lower the signal. In outline:
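Readout is reporter mRNA by RT-PCR, fluorescent primer extension and capillary electrophoresis, with gain or loss fitted relative to DMSO. Transfected HepG2 cells carrying endogenous-TF-driven cis reporters were exposed to chemicals for 24 hours.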

Assay [2] can be described thus: ATG_EGR_CIS: Attagene CIS-FACTORIAL HepG2 Assay for human Early Growth Response 1 (EGR1) (AID 2282938). The settings on record: HepG2 Attagene CIS-FACTORIAL EGR reporter mRNA; actives raise or lower the signal. In outline: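 After 24 h compound exposure, RNA from reporter-transfected HepG2 cells was reverse-transcribed, PCR-amplified, fluorescently labelled and resolved by capillary electrophoresis. EGR1 reporter transcript changes, up or down, were fitted against DMSO, reflecting endogenous transcription-factor activity.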

Assay [3] can be described thus: ATG_M_19_CIS: Attagene CIS-FACTORIAL HepG2 Assay for M19 Transcription Factor (Internal Marker) (AID 2282939). The following applies: HepG2 Attagene CIS-FACTORIAL M19 internal marker reporter; actives raise or lower the signal. Put shortly: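 Chemical-treated HepG2 (24 h) with MRTU constructs; reporter transcripts detected by fluorescent RT-PCR fragment analysis on capillary electrophoresis. Internal background marker, DMSO as baseline.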

The nature of assay [4]: ATG_ERE_CIS: Attagene CIS-FACTORIAL HepG2 Assay for Estrogen Response Element (ERE) (AID 2282940). The following applies: HepG2 ERE cis-reporter, Attagene RNA transcript; actives raise or lower the signal. Put shortly:
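Human liver cells (HepG2) bearing transiently transfected, promoter-regulated reporter units were exposed 24 h. Reporter mRNA induction was detected by capillary electrophoresis of labelled RT-PCR products and fitted bidirectionally to DMSO.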

Assay [5] is described as follows: ATG_Ets_CIS: Attagene CIS-FACTORIAL HepG2 Assay for human Erythroblast Transformation Specific (ETS) (AID 2282941). The following applies: HepG2 ETS cis-reporter transcription, actives raise or lower the signal. In outline: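 Endogenous transcription factor activity read as reporter mRNA via RT-PCR and capillary electrophoresis, with gain or loss fitted bidirectionally against DMSO. Human HepG2 liver cells, transiently transfected CIS reporter constructs, 24 h exposure.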

For assay [6], the target named is Hepatocyte nuclear factor 3-beta (Homo sapiens) (UniProt Q9Y261). The experiment in a line: ATG_FoxA2_CIS: Attagene CIS-FACTORIAL HepG2 Assay for human Forkhead box A2 (FOXA2) (AID 2282942). The settings on record: HepG2 cis-reporter transcription factor activity, 24 h; actives raise or lower the signal. In outline: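 Endogenous transcription factor activity is captured via cis-element-driven reporter transcripts in transfected HepG2. Total RNA taken at 24 h post-dosing; labelled RT-PCR products resolved by capillary electrophoresis. Gain or loss fitted versus DMSO.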

Assay [7] in a line: ATG_FoxO_CIS: Attagene CIS-FACTORIAL HepG2 Assay for human Forkhead box O (FoxO) (AID 2282943). The settings on record: HepG2 Attagene cis-reporter, FoxO element, mRNA; actives raise or lower the signal. Put shortly: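 HepG2 cells transiently transfected with cis-element-driven reporter units report endogenous FoxO activity. After 24 h chemical exposure, reporter mRNA quantified by RT-PCR, fluorescent labeling, HpaI digestion and capillary electrophoresis; bidirectional fit versus DMSO.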

Assay [8] in a line: ATG_GATA_CIS: Attagene CIS-FACTORIAL HepG2 Assay for human GATA Binding Protein (AID 2282944). The settings on record: HepG2 GATA cis-element reporter, Attagene multiplex mRNA; actives raise or lower the signal. Put shortly: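 Transfected cis-reporter HepG2 cells were treated with chemicals for 24 hours. Total RNA was then converted to cDNA, amplified with reporter-specific primers and analysed by fluorescent capillary electrophoresis, using DMSO-treated wells as baseline.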

Assay [9] is described as follows: ATG_GLI_CIS: Attagene CIS-FACTORIAL HepG2 Assay for human Zinc Finger Protein GLI1 (AID 2282945). The settings on record: HepG2, Attagene cis-factorial reporter mRNA, GLI element; actives raise or lower the signal. In outline:
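Transiently transfected HepG2 cells report endogenous transcription factor activity via cis-element-driven reporter units. After 24 h compound exposure, reporter mRNA was measured by RT-PCR with capillary electrophoresis; bidirectional fitting against DMSO baseline.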

Assay [10] is described as follows: ATG_ISRE_CIS: Attagene CIS-FACTORIAL HepG2 Assay for human Interferon Regulatory Factor 1 (IRF1) binding to an Interferon-Stimulated Response Element (ISRE) (AID 2282948). The following applies: HepG2 ISRE cis-reporter (Attagene), mRNA transcription readout; actives raise or lower the signal. Put shortly:
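Endogenous transcription factor activity read as reporter transcript abundance via RT-PCR and capillary electrophoresis. HepG2 cells transiently transfected, 24 h chemical exposure. Gain or loss fitted against DMSO baseline.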

Assay [11] is described as follows: ATG_M_32_CIS: Attagene CIS-FACTORIAL HepG2 Assay for M32 Transcription Factor (Internal Marker) (AID 2282949).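 Note: background control marker of the multiplexed CIS panel rather than a real target.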 The settings on record: HepG2 Attagene cis-factorial M32 reporter, mRNA; actives raise or lower the signal. In outline:
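Using DMSO as baseline, bidirectional curve fits were applied to reporter mRNA signals. These came from transiently transfected HepG2 cells exposed for 24 h, with RNA analysed by RT-PCR, FAM primer extension, HpaI digestion and CE.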

For assay [12], the target named is Hypoxia-inducible factor 1-alpha (Homo sapiens) (UniProt Q16665). The experiment in a line: ATG_HIF1a_CIS: Attagene CIS-FACTORIAL HepG2 Assay for human Hypoxia Inducible Factor 1 (HIF1A) (AID 2282951). The settings on record: HepG2 Attagene cis-factorial HIF1a reporter transcription; actives raise or lower the signal. In outline: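 Activity is fitted in both directions relative to DMSO. Reporter transcripts are read by RT-PCR, fluorescent primer extension and capillary electrophoresis after 24 h chemical treatment. The cells are HepG2 carrying transiently transfected cis-element-driven reporter units responding to endogenous factors.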

Assay [13] concerns the target Hepatocyte nuclear factor 6 (Homo sapiens) (UniProt Q9UBC0). The experiment in a line: ATG_HNF6_CIS: Attagene CIS-FACTORIAL HepG2 Assay for human Hepatocyte Nuclear Factor 6 (HNF6) (AID 2282952). The following applies: HepG2 Attagene cis-factorial HNF6 reporter transcription; actives raise or lower the signal. In outline:
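First, HepG2 cells were transfected with the multiplexed cis reporter library and dosed with chemical for 24 h. Next, RNA was reverse-transcribed, PCR-amplified and fluorescently labelled. Finally, HpaI-digested fragments were read by capillary electrophoresis.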

For assay [14], the target named is Heat shock factor protein 1 (Homo sapiens) (UniProt Q00613). The experiment in a line: ATG_HSE_CIS: Attagene CIS-FACTORIAL HepG2 Assay for human Heat Shock Transcription Factor 1 (HSE) (AID 2282953). The settings on record: HepG2 HSE cis-reporter, Attagene RNA transcription; actives raise or lower the signal. Put shortly: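 Liver-derived HepG2 cells carry transiently introduced multiple reporter units governed by cis promoters. Reporter RNA measured 24 h post-dose through reverse transcription, PCR amplification, fluorescent labelling and capillary electrophoresis, normalised to DMSO.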

Assay [15] can be described thus: ATG_MRE_CIS: Attagene CIS-FACTORIAL HepG2 Assay for human Metal Responsive Element (MRE) (AID 2282954). The following applies: HepG2 MRE cis-reporter transcription, Attagene multiplex; actives raise or lower the signal. In outline:
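RT-PCR/capillary electrophoresis readout of reporter mRNA, 24 h post-dosing, in HepG2 cells transfected with multiplexed cis-regulated reporter constructs. Gain or loss of signal fitted bidirectionally against DMSO baseline.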

Assay [16] is described as follows: ATG_PBREM_CIS: Attagene CIS-FACTORIAL HepG2 Assay for human Phenobarbital-responsive Enhancer Module (PBREM) (AID 2282955). The settings on record: HepG2 PBREM cis-reporter, Attagene multiplexed transcription; actives raise or lower the signal. Put shortly:
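Endogenous transcription factor activity was read from reporter transcripts in transiently transfected human HepG2 liver cells after 24 h dosing. RT-PCR products were fluorescently labelled, HpaI-cut and sized by capillary electrophoresis; activity fitted bidirectionally against DMSO baseline.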

In assay [17] the target is Paired box protein Pax-6 (Homo sapiens) (UniProt P26367). The experiment in a line: ATG_Pax6_CIS: Attagene CIS-FACTORIAL HepG2 Assay for human Paired Box 6 (PAX6) (AID 2282956). The following applies: HepG2 CIS-FACTORIAL PAX6 reporter transcription, RNA readout; actives raise or lower the signal. In outline:
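Read-out is reporter transcript level, measured by RT-PCR with fluorescent primer extension and capillary electrophoresis after 24 h dosing of transfected HepG2 cells. Activity in either direction fitted relative to DMSO control.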

Assay [18] in a line: ATG_GRE_CIS: Attagene CIS-FACTORIAL HepG2 Assay for human Glucocorticoid Response Elements (GRE) (AID 2282947). The following applies: HepG2 GRE cis-reporter, Attagene multiplex mRNA; actives raise or lower the signal. Put shortly:
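Read-out: fluorescent reporter-transcript fragments separated by capillary electrophoresis after RT-PCR. Transiently transfected HepG2 cells carrying cis-element-driven reporter units were dosed for 24 h; gain or loss of signal fitted against DMSO control.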

Assay [19] is described as follows: ATG_M_06_CIS: Attagene CIS-FACTORIAL HepG2 Assay for M06 Transcription Factor (Internal Marker) (AID 2282950). The settings on record: HepG2 Attagene CIS-FACTORIAL M06 internal marker reporter; actives raise or lower the signal. Put shortly:
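Cells (HepG2, transiently carrying cis-driven reporter units) receive chemical for 24 h before RNA isolation. Reporter cDNA is PCR-amplified, FAM-labelled by primer extension, HpaI-digested and sized on a capillary analyser.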

Calls of active or inactive are those of the source. Rule for the calls: active = hit-call score of the fitted dose curve at least 0.9, where 1 is the maximum; inactive = score below 0.9.

Broadly, the AC50 is the midpoint of the concentration-response curve, whichever way the signal moves.

Hepatocyte nuclear factor 6 (Homo sapiens), sequence (Q9UBC0 whole entry, looked up, the tested form may be a part): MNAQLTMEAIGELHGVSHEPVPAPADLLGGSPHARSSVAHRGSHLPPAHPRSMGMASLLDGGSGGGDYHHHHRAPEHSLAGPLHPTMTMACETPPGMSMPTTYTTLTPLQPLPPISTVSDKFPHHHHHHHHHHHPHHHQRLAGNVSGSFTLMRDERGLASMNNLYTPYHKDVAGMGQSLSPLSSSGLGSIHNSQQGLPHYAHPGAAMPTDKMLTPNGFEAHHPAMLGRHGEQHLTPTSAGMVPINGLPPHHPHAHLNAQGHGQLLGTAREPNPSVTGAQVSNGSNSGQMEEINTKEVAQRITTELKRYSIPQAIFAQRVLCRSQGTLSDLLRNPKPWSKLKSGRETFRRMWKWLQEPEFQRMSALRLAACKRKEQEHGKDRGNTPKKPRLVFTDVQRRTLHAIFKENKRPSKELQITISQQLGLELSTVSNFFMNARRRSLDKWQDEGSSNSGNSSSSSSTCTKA
Paired box protein Pax-6 (Homo sapiens), sequence (P26367 whole entry, looked up): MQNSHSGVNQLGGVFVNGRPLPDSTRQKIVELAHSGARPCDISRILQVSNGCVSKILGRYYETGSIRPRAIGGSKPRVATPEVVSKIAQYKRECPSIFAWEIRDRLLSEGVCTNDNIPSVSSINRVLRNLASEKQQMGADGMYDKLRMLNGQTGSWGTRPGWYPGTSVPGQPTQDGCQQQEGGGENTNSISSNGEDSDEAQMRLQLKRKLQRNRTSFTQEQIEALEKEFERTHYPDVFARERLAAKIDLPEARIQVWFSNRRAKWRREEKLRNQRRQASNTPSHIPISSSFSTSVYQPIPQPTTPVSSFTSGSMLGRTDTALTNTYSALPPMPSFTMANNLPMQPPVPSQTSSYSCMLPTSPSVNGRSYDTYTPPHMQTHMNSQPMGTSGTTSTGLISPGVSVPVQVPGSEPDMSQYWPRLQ
Hepatocyte nuclear factor 3-beta (Homo sapiens), sequence (Q9Y261 whole entry, looked up): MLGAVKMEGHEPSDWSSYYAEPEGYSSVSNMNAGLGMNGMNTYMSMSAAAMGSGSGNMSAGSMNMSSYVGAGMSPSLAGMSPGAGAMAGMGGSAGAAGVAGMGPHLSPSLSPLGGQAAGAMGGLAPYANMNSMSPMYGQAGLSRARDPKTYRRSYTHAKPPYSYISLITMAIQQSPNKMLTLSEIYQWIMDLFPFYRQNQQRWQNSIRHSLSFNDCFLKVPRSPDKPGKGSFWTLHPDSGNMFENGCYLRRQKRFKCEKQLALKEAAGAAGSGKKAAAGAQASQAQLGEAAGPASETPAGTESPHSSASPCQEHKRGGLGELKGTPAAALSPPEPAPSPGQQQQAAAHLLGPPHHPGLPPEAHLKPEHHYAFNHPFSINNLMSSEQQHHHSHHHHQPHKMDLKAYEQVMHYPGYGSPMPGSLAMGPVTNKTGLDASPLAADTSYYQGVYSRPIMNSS
Heat shock factor protein 1 (Homo sapiens), sequence (Q00613 whole entry, looked up): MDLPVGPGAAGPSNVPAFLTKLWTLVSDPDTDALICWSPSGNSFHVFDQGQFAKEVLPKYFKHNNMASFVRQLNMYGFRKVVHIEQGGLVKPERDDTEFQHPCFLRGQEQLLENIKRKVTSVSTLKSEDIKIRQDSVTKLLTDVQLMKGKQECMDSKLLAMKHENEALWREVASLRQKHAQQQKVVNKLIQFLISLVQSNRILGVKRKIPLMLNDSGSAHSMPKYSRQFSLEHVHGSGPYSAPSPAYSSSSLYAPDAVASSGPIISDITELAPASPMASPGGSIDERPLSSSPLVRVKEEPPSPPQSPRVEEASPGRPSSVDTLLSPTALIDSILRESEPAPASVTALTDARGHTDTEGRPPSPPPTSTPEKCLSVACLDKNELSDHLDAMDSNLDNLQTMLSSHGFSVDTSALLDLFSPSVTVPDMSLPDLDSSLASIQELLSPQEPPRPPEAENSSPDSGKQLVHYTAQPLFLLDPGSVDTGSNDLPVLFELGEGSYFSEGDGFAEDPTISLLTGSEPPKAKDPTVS
Hypoxia-inducible factor 1-alpha (Homo sapiens), sequence (Q16665 whole entry, looked up): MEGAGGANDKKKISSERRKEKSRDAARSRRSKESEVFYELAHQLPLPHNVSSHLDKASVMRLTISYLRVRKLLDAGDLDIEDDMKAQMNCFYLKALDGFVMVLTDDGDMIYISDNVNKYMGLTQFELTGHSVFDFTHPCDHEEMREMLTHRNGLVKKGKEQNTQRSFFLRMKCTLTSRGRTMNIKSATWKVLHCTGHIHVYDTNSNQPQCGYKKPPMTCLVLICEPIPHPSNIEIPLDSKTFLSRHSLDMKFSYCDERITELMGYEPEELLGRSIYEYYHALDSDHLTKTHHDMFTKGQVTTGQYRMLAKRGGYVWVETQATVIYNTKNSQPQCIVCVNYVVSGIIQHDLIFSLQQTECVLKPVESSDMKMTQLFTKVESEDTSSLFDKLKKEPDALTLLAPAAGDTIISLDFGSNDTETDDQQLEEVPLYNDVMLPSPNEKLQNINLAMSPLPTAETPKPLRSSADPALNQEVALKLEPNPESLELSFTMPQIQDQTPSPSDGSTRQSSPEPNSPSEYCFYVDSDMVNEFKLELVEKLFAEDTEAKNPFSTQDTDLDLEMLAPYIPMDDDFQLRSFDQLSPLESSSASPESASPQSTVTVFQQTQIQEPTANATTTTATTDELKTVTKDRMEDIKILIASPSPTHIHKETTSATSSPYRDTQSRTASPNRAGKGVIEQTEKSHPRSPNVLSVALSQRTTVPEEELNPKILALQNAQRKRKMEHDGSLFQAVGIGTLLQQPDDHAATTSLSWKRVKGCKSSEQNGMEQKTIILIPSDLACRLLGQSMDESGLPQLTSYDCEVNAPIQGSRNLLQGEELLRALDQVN

As to `CC(C)(C1CCC(O)CC1)C1CCC(O)CC1` (centres undefined), the result in assay [1], in assay [2], in assay [3], in assay [5], in assay [6] and in assay [7] was inactive. Moreover, the molecule was called inactive in assay [8], in assay [9], in assay [10], in assay [11], in assay [12] and in assay [13]. The call in assay [14], in assay [15], in [16] and in assay [17] was inactive. The AC50 in assay [4] was 20.4 µM (active).

For `Nc1nc(=S)[nH][nH]1`, the result in [1], in [2], in assay [3], in [4], in assay [5] and in assay [6] was inactive. Further, the outcome in [7], in assay [8], in [9], in assay [18], in [10] and in assay [11] was inactive. Besides, the molecule was called inactive in assay [19], in [12], in assay [13], in assay [14], in assay [15] and in assay [17].

Regarding `Cc1c([N+](=O)[O-])c(C)c([N+](=O)[O-])c(C(C)(C)C)c1[N+](=O)[O-]`, the call in assay [1], in [2], in assay [3], in [5], in [6] and in assay [7] was inactive. Also, the molecule was called inactive in assay [8], in assay [9], in assay [18], in assay [11], in assay [12] and in assay [13]. Besides, the result in assay [16] and in assay [17] was inactive. The values for the AC50 in assay [4], in [10] and in [15] were 23.7 µM (active), 22.5 µM (active) and 64.1 µM (active), respectively.

As for `CCCCCCCCCCCCBr`, the molecule was called inactive in [1], in [2], in assay [3], in assay [4], in assay [5] and in [6]. Besides, the result in [7], in [9], in assay [18], in assay [10], in [11] and in assay [12] was inactive. Besides, the outcome in assay [13], in [14], in assay [15], in [16] and in [17] was inactive.
